The supplement of paper PMC6992640
± gives the standard deviation of the averaged measurements.

Columns and labels:
Assay in all cases: cell viability (% of vehicle); higher = less cytotoxic
[1] = tested on: HCI01 (cells of a triple-negative basal-like breast cancer xenograft); conditions: 10 µM; 72 h
[2] = tested on: HCI03 (cells of an ER-positive luminal breast cancer xenograft); conditions: 10 µM; 72 h
[3] = tested on: HCI09 (cells of a triple-negative luminal androgen receptor type breast cancer xenograft); conditions: 10 µM; 72 h
[4] = tested on: HCI11 (cells of an ER-positive luminal breast cancer xenograft); conditions: 10 µM; 72 h
[5] = tested on: HCI13 (cells of an ER-positive luminal breast cancer xenograft); conditions: 10 µM; 72 h
[6] = tested on: HCI16 (cells of a triple-negative basal-like breast cancer xenograft); conditions: 10 µM; 72 h
[7] = tested on: UCD52 (cells of a triple-negative basal-like breast cancer xenograft); conditions: 10 µM; 72 h
[8] = tested on: WHIM2 (cells of a triple-negative basal-like breast cancer xenograft); conditions: 10 µM; 72 h
[9] = tested on: WHIM30 (cells of a triple-negative basal-like breast cancer xenograft); conditions: 10 µM; 72 h
[10] = tested on: HCI01; conditions: 1 µM; 72 h
[11] = tested on: UCD52; conditions: 1 µM; 72 h
[12] = tested on: WHIM2; conditions: 1 µM; 72 h
[13] = tested on: WHIM30; conditions: 1 µM; 72 h

SMILES	cell viability [1]	cell viability [2]	cell viability [3]	cell viability [4]	cell viability [5]	cell viability [6]	cell viability [7]	cell viability [8]	cell viability [9]	cell viability [10]	cell viability [11]	cell viability [12]	cell viability [13]
O=C(OC1CC2CCC(C1)[N+]21CCCC1)C(O)(c1ccccc1)c1ccccc1.[Cl-] (centres undefined) [Trospium chloride]	158 ± 1.6	119	112 ± 5.4	124	157 ± 39	165	101 ± 10	110 ± 14	121 ± 3.2	–	–	–	–
CN(C)C1C(=O)C(C(N)=O)=C(O)C2(O)C(=O)C3=C(O)c4c(O)cccc4C(C)(O)C3C(O)C12.O.O (centres undefined) [Oxytetracycline Dihydrate]	81.3 ± 15	129	111 ± 22	83.1	123.2 ± 0.95	116	95.3 ± 1.7	72.2 ± 15	123.8 ± 0.32	–	–	–	–
CCCCCCCCCCCCCCCC[N+](C)(C)C.[Br-] [Cetrimonium Bromide (CTAB)]	44.3 ± 15	56.5	21.7 ± 7.3	72	26.9 ± 2	69.1	37.5 ± 1.9	42.4 ± 8.1	35.6 ± 1.7	87.8	75.6	74.2	49.2
Cl.O=C1CCC2(O)C3Cc4ccc(O)c5c4C2(CCN3CC2CC2)C1O5 (centres undefined) [Naltrexone HCl]	120 ± 20	143	108.5 ± 0.5	108	167 ± 2.8	151	80.3 ± 20	88.9 ± 6	92.9 ± 7.2	–	–	–	–
CN1C2CCC1CC(OC(=O)C(CO)c1ccccc1)C2 (centres undefined) [Hyoscyamine]	135 ± 14	132	109 ± 16	94.3	145 ± 5.8	118	74.2 ± 7.5	93.8 ± 4	108 ± 3.8	–	–	–	–
CCC1(C)CC(=O)NC(=O)C1 [Bemegride]	112 ± 13	96.5	91.7 ± 10	109	162 ± 13	108	85.8 ± 8.3	97.9 ± 6	97.2 ± 8.1	–	–	–	–
CCC1(c2cccc(O)c2)CCCCN(C)C1.Cl (centres undefined) [Meptazinol HCl]	69.9 ± 42	141	98.1 ± 10	94	111 ± 5	112	85.7 ± 6	91.8 ± 33	181.3 ± 0.74	–	–	–	–
CCCCCCCCCCCCCCCC[n+]1ccccc1.[Cl-] [Cetylpyridinium Chloride]	32.9 ± 12	44.4	16.9 ± 3.2	53.1	25 ± 4.5	42.1	24.2 ± 1.9	36.7 ± 13	28.1 ± 0.9	92.7	67.6	63.4	52.8
CCOC(=O)c1cncn1C(C)c1ccccc1 (centres undefined) [Etomidate]	114 ± 2.7	89.8	96.6 ± 3.1	90.1	103 ± 14	77.5	88.6 ± 2.2	81.8 ± 20	117 ± 6.2	–	–	–	–
CC(O)(CS(=O)(=O)c1ccc(F)cc1)C(=O)Nc1ccc(C#N)c(C(F)(F)F)c1 (centres undefined) [Bicalutamide]	108 ± 8.9	113	90.6 ± 13	90.2	127 ± 3.6	108	89.7 ± 11	90.2 ± 6.4	108 ± 3.1	–	–	–	–
CC(C)CC(CN)CC(=O)O (centres undefined) [Pregabalin]	97.8 ± 10	104	90.8 ± 9	95.6	138 ± 18	70.8	78.2 ± 7.7	81.4 ± 9.4	111 ± 21	–	–	–	–
C[N+](C)(C)CC(=O)O.[Cl-] [Betaine hydrochloride]	111 ± 4.8	123	95.3 ± 4.7	103	113 ± 11	122	82 ± 6.6	95.5 ± 6.1	107 ± 2.4	–	–	–	–
CCC1=C[C@H]2CN3CCc4c([nH]c5ccccc45)[C@@](C(=O)OC)(C2)[C@@H]13 [Catharanthine]	88.2 ± 14	122	99.5 ± 13	92.1	94 ± 2.4	124	101 ± 2.3	85.5 ± 14	97 ± 3.2	–	–	–	–
O.O=P1(N(CCCl)CCCl)NCCCO1 (centres undefined) [Cyclophosphamide monohydrate]	133 ± 17	147	90.3 ± 17	125	140 ± 5.4	125	98.5 ± 2.4	106 ± 2.2	130 ± 8.5	–	–	–	–
O=C(O)CCCc1ccc(N(CCCl)CCCl)cc1 [Chlorambucil]	109 ± 15	179	99.8 ± 1.1	92	113.2 ± 0.69	131	108 ± 4.7	96.7 ± 9.3	126 ± 8.3	–	–	–	–
CC12CC(=CO)C(=O)CC1CCC1C2CCC2(C)C1CCC2(C)O (centres undefined) [Oxymetholone]	114 ± 30	97.8	85 ± 38	86.7	54.8 ± 5.8	124	80.6 ± 3.8	90.9 ± 26	135 ± 1.9	–	–	–	–
O=P1(NCCCl)OCCCN1CCCl (centres undefined) [Ifosfamide]	106 ± 14	107	96.28 ± 0.62	84.8	153 ± 11	74.4	104.1 ± 0.65	95.7 ± 26	109 ± 2.2	–	–	–	–
Cc1cccc(C)c1NC(=O)CN1CCCC1=O [Nefiracetam]	124 ± 21	128	99.9 ± 6.5	91.9	149 ± 33	113	74.9 ± 0.92	85.6 ± 9.6	165 ± 5.6	–	–	–	–
CCC[C@H](C)[C@@]1(CC)C(=O)N=C([O-])NC1=O.[Na+] [Pentobarbital sodium salt]	86.4 ± 3	105	81.9 ± 8.1	85.2	96.3 ± 17	87	86.6 ± 2.1	96.2 ± 21	99.4 ± 11	–	–	–	–
